Results from PubChem BioAssay AID504727 (Broad Institute, 2011).
Active and inactive are the calls of the source.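 Rule for the calls: active = fitted half-maximal concentration AC50 at or below ten times the highest valid tested dose, with signal falling as DNA is displaced (actives reach about 34 µM in these data); inconclusive = flat fit at moderate signal loss, or poor fit quality; inactive = the rest, including signal rising instead of falling.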

experiment: acridine orange-DNA binding displacement – biochemical, fluorescence polarization, cherry-picked samples, set 2, artefact control for KSHV LANA DNA-binding inhibitor project, dose response (AID 504727); details: series mostly up to 35 µM; activity change, negative = DNA displacement: at the top concentration;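 for activity change, negative = DNA displacement: 0% = median of neutral control wells and -100% = mitoxantrone positive control wells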

Activity change, negative = DNA displacement, inactive:
O=C(Nc1ccc(Br)cn1)c1cccc2ccccc12 6.11%
O=c1c2cc(O)c(O)cc2oc2cc(O)c(C3OC(CO)C(O)C(O)C3O)c(O)c12 (stereo not drawn) 2.47%
Cc1ccccc1NC(=S)NC(C)CCc1ccccc1 (stereo not drawn) 0.759%
N#CCCN(CCC#N)C(=O)C1c2ccccc2Oc2ccccc21 -5%
CCOC(=O)C1=C(O)/C(=C/c2cc(C)n(-c3ccccc3)c2C)N=C1C 4.12%
Cc1cccc(C)c1NC(=O)CSc1nnc(-c2ccco2)c(-c2ccco2)n1 -6.38%
CC[C@H](C)[C@H](NC(N)=O)C(=O)Nc1ccc(NC(C)=O)cc1 6%
CC1(C)CCCN(C(=O)c2coc(=O)c(Br)c2)C1 6.71%
NC(=O)c1ccc(NC(=O)C2COc3ccccc3O2)cc1 (stereo not drawn) 4.29%
O=C1/C(=C/c2ccco2)SC(=S)N1c1cccnc1 7.68%
Cc1ccc(OCC(=O)O/N=C(\N)Cc2ccc([N+](=O)[O-])cc2)cc1C 4.56%
CC(/C=C1\SC(=S)N(CCCC(=O)Nc2ccc(C(=O)O)cc2)C1=O)=C\c1ccccc1 6.23%
COc1cccc(C2CC(=O)Nc3cc4c(cc32)CCC4)c1 (stereo not drawn) -1.39%
CCC(=O)Nc1cccc(C(=O)/C=C/c2ccccc2)c1 3.15%
C=CCN1C(=O)/C(=c2\sc3nc(=O)c(Cc4ccccc4Cl)nn3c2=O)c2ccccc21 7.68%
COc1cccc(OCCNc2ccc([N+](=O)[O-])cn2)c1 6.5%
CSc1ccc(/C=N/Nc2cccc(C(=O)O)c2)cc1 4.22%
Cc1ccc(N(C)C(=O)C2CCCN2S(=O)(=O)c2ccc3c(c2)n(C)c(=O)c(=O)n3C)cc1 (stereo not drawn) 4.43%
Brc1ccc(-c2noc(COc3ccc4c(c3)CCC4)n2)o1 4.23%
O=C1CC(=O)N(Cc2ccco2)C(=O)N1 8.41%
CN(c1ccccc1)S(=O)(=O)c1cccc(NS(=O)(=O)c2cccc(C(=O)O)c2)c1 -1.7%
CCCc1cc(=O)oc2cc(C)cc(OCC(=O)O)c12 -6.33%
CC(=O)NC(C(=O)c1ccccc1)C(=O)c1ccccc1 5.17%
Cc1noc(C)c1C(=O)N1CCN(c2ccc(OCc3ccccc3)cc2)CC1 -11.9%
O=C(CN1C(=O)/C(=C/c2ccco2)SC1=S)Nc1ccc(C(=O)O)c(O)c1 5.32%
Cc1cc(NS(=O)(=O)c2ccc(Nc3nc(-c4sc(N)nc4C)cs3)cc2)no1 11.1%
COc1cc(CN2CC(=O)N(c3cc(Cl)ccc3C)C2=S)cc(OC)c1OC 5.96%
COc1ccc(/C=C/c2cc(C(F)(F)F)[nH]c(=O)n2)cc1OC -1.76%
C/C(=N\Nc1nc2c(s1)CCCC2)c1ccc(Cl)cc1 5.41%
Cc1c(C)n(Cc2ccccc2)c2ncnc(Cl)c12 3.51%
O=C(O)/C=C/C(=O)Nc1ccc(Cc2ccc(NC(=O)/C=C/C(=O)O)cc2)cc1 -6.62%
COc1ccc(NC(=O)CN(C)CC(=O)Nc2ccc(N3CCOCC3)cc2)c([N+](=O)[O-])c1 -1.51%

AC50, active:
COc1cccc2c1C(=O)c1c(O)c3c(c(O)c1C2=O)C[C@@](O)(C(=O)CO)C[C@@H]3O[C@H]1C[C@H](N)[C@H](O)[C@H](C)O1 2.4 µM
CC(C)(C)n1nnnc1C(c1cccnc1)N(Cc1ccccc1)Cc1ccco1 (stereo not drawn) 0.202 µM
COC(=O)C[n+]1cccc2ccccc21 8.59 µM
CC(=O)Oc1ccc2c(c1)Oc1cc(OC(C)=O)ccc1C21OC(=O)c2ccccc21 8.39 µM
COc1ccc(OC)c(-c2c3cc(O)c(=O)cc-3oc3cc(O)c(O)cc23)c1 1.62 µM
O=C1c2cccc3c(O)ccc(c23)C(=O)N1Cc1ccco1 1.19 µM
